Experimental data taken from PubChem BioAssay AID651711 (Broad Institute, 2012).
“And” between values parts separate entries of the source, which are not always exact repeats. Identical values can stand only once. Screen size: about 350,000 compounds; about 180 (0.051%) were called active.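 How the source made its calls: active means mean replicate inhibition above about 25%, with every replicate also reaching it (limit read from the data, passing the limit was not always enough); inconclusive means only one of those two criteria met; inactive means neither criterion met.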 The list comes from a sample in which actives are over-represented; it also holds similar structures and randomly drawn compounds.

biological target: Protein disulfide-isomerase A6 (Homo sapiens) (UniProt Q15084); test: inhibitors of ERp5-driven insulin aggregation, primary screen, biochemical, turbidity, absorbance 650 nm, single point (AID 651711); conditions: 90 min, at 9.99 µM, hits give high values
Sequence (Q15084 whole entry, looked up): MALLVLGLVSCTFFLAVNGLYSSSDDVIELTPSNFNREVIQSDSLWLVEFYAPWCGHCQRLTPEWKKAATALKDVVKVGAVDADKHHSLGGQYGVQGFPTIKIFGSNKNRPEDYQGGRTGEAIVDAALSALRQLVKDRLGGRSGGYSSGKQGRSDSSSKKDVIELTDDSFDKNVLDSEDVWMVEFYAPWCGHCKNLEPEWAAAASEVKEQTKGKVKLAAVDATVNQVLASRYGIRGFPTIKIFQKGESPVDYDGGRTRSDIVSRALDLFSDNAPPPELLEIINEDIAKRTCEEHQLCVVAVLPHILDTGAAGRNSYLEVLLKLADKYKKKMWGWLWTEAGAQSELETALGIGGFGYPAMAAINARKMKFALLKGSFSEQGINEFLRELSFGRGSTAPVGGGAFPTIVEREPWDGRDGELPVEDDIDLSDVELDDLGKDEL

inhibition, active:
C[C@@H]1CN([C@H](C)CO)C(=O)Cc2cc(NC(=O)Nc3cccc4ccccc34)ccc2O[C@@H]1CN(C)Cc1ccc(C(F)(F)F)cc1 60%
COc1ccc2c3c([nH]c2c1)[C@H](CO)N(Cc1ccccc1Cl)CC31CN(C(=O)C2CC2)C1 32%

inhibition, inactive:
O=S(=O)(c1ccccc1)N1CCCCN2[C@@H](CO)[C@H](c3ccc(C#Cc4cccnc4)cc3)[C@@H]2C1 -0.401%
CO[C@@H]1CN(C)C(=O)c2cc(NS(=O)(=O)CC(F)(F)F)ccc2OC[C@H](C)N(C)C[C@H]1C 1.29%
COc1ccccc1NC(=O)Nc1ccc2c(c1)OC[C@H](C)NC[C@H](C)[C@@H](OC)CN(C)C2=O 7.16%
C[C@@H]1CN([C@H](C)CO)S(=O)(=O)c2ccc(-c3ccncc3)cc2O[C@H]1CN(C)S(=O)(=O)c1ccccc1F -3.02%
COc1ccccc1C#Cc1cnc2c(c1)C(=O)N([C@H](C)CO)C[C@H](C)[C@H](CN(C)S(=O)(=O)c1cn(C)cn1)O2 -2.62%
CCC(=O)N(C)C[C@@H]1Oc2cc(C#CC(C)(C)O)ccc2S(=O)(=O)N([C@@H](C)CO)C[C@@H]1C -4%
CC=Cc1ccc2n(c1=O)C[C@H]1[C@H](CO)[C@@H](C(=O)NCC3CC3)N(Cc3nccs3)[C@@H]21 (mixture of isomers) -2.63%
CN1C(=O)c2cc(NC(=O)C3CCCC3)ccc2OC[C@@H]2O[C@@H](CC(=O)NCCc3ccncc3)CC[C@@H]21 -3.7%
O=C(Cc1ccccn1)NCC[C@H]1CC[C@H](NC(=O)Nc2ccc(F)cc2)[C@@H](CO)O1 -0.166%
C/C=C/c1ccccc1[C@H]1[C@@H](C#N)N(C(C)=O)[C@@H]1CO 0.399%
CCN1C(=O)N[C@@H]2C[C@H](C(=O)N3CCCC3)[C@H](C)[C@H](c3ccccc3)C[C@@H]21 0.542%
CCC(=O)N(C)C[C@@H]1Oc2cc(C#C[C@H](C)O)ccc2S(=O)(=O)N([C@@H](C)CO)C[C@H]1C -0.347%
C[C@@H]1CN([C@@H](C)CO)C(=O)CCCn2cc(nn2)CO[C@@H]1CN(C)Cc1ccccc1C(=O)O 1.73%
CCC(=O)N1C[C@@H](O)COC[C@H]2O[C@H](CC(=O)NCC3CCCCC3)CC[C@@H]21 -3.78%
O=C(CN1CCOCC1)N[C@@H]1CC[C@@H](CCNC(=O)C2CCCCC2)O[C@@H]1CO 0.632%
COc1ccc2c3c(n(C)c2c1)[C@@H](CO)N(CC1CC1)CC31CCN(C(=O)c2ccc3c(c2)OCO3)CC1 -0.398%
COc1ccc2c3c(n(C)c2c1)[C@@H](CO)N(C(=O)c1ccc(F)cc1)CC31CN(C(=O)c2ccc(F)cc2)C1 1.03%
CO[C@H]1CN(C)C(=O)c2ccc(NC(=O)CC(F)(F)F)cc2OC[C@H](C)N(C(=O)C2CC2)C[C@H]1C 3.96%
C[C@@H]1CN([C@@H](C)CO)C(=O)Cc2cc(NC(=O)Nc3cccc4ccccc34)ccc2O[C@@H]1CN(C)CC1CCCCC1 3.82%
C[C@@H]1CN([C@@H](C)CO)C(=O)c2cc(NC(=O)CCCN(C)C)ccc2O[C@@H](C)CCCCO[C@@H]1CN(C)S(=O)(=O)c1ccc(Cl)cc1 0.282%
COc1ccc(NC(=O)Nc2cccc3c2O[C@@H](CN(C)C(=O)NC(C)C)[C@H](C)CN([C@H](C)CO)C3=O)cc1 1.64%
CCCN1C[C@@H](C)[C@@H](OC)CN(C)C(=O)c2ccc(NC(=O)CC(F)(F)F)cc2OC[C@H]1C 9.49%
C[C@@H]1CN([C@H](C)CO)C(=O)Cc2cc(NC(=O)Nc3ccccc3)ccc2O[C@@H]1CN(C)Cc1ccc(C(F)(F)F)cc1 1.88%
Cc1noc(C)c1S(=O)(=O)Nc1ccc2c(c1)C(=O)N([C@H](C)CO)C[C@H](C)[C@H](CN(C)S(C)(=O)=O)OCCCC[C@H](C)O2 -0.161%
C[C@H](CO)N1C[C@H](C)[C@@H](CN(C)C(=O)Cc2ccncc2)Oc2ncc(C3=CCCCC3)cc2C1=O 4.38%
O=C(Cc1cccnc1)N1CC(=O)N2[C@@H](CO)[C@H](c3ccc(C#CC4CC4)cc3)[C@@H]2C1 1.76%
COc1ccc2c3c(n(C)c2c1)[C@@H](CO)N(CC1CC1)CC31CN(C(=O)c2cccc(F)c2)C1 -2.91%
C[C@@H]1CCCCO[C@@H](CN(C)Cc2ccccc2)[C@H](C)CN([C@H](C)CO)C(=O)c2cc(NC(=O)Nc3cccc4ccccc34)ccc2O1 0.587%
COc1ccc(S(=O)(=O)Nc2ccc3c(c2)C(=O)N([C@@H](C)CO)C[C@H](C)[C@H](CN(C)Cc2ccc(C(=O)O)cc2)OCCCC[C@@H](C)O3)cc1 -3.93%
C[C@H]1CN([C@@H](C)CO)C(=O)c2cc(Br)cnc2O[C@@H]1CN(C)C(=O)c1ccccc1 -13%
Cc1cccc(-c2ccccc2[C@@H]2[C@H](C#N)N(c3ncc(-c4ccccc4)s3)[C@H]2CO)c1 5.5%
Cc1ccc(S(=O)(=O)N(C)C[C@@H]2Oc3ccc(N(C)C)cc3C(=O)N([C@@H](C)CO)C[C@H]2C)cc1 -2.31%
C[C@@H]1CN([C@H](C)CO)C(=O)Cc2cc(NC(=O)CCN3CCOCC3)ccc2O[C@H]1CN(C)CC1CC1 -3.37%
CC(C)NC(=O)N1[C@H](CNC(=O)CN(C)C)[C@@H](c2ccccc2)[C@@H]1CO 6.83%
C[C@@H]1CN([C@H](C)CO)C(=O)c2cc(-c3ccc(F)cc3)cnc2O[C@@H]1CN(C)C(=O)C1CCC1 1.7%
CCCNC(=O)N(C)C[C@H]1Oc2cc(-c3ccncc3)ccc2S(=O)(=O)N([C@H](C)CO)C[C@@H]1C 1.24%
Cc1ccccc1S(=O)(=O)N[C@@H]1CC[C@H](CCn2cc(-c3ccc(F)cc3)nn2)O[C@@H]1CO 0.302%
Cc1ccc(S(=O)(=O)Nc2ccc3c(c2)C(=O)N([C@@H](C)CO)C[C@H](C)[C@H](CN(C)C(=O)Nc2ccc(C(F)(F)F)cc2)O3)cc1 -3.11%
O=C(c1cccc(F)c1)N1CC[C@@H]2[C@@H](CO)Nc3ccc(C#Cc4cccc(F)c4)cc3[C@@H]21 -3.07%
O=C(C[C@@H]1CC[C@H](NC(=O)NC2CCCCC2)[C@H](CO)O1)NCc1ccc(F)cc1 -0.201%
CCC(=O)Nc1ccc2c(c1)OC[C@H](C)N(C(=O)c1ccccc1F)C[C@@H](C)[C@H](OC)CN(C)C2=O 12.1%
C[C@H]1CN([C@@H](C)CO)C(=O)Cc2cc(NS(=O)(=O)c3cccs3)ccc2O[C@@H]1CN(C)Cc1ccc(Oc2ccccc2)cc1 0.293%
C[C@H](CO)N1C[C@H](C)[C@H](CN(C)S(=O)(=O)c2cccc(F)c2)OCc2cnnn2CCCC1=O -5.61%
Cc1noc(C)c1S(=O)(=O)N(C)C[C@H]1Oc2ccc(NS(=O)(=O)c3cccs3)cc2C(=O)N([C@H](C)CO)C[C@H]1C -0.984%
O=C(C[C@H]1C=C[C@H](NC(=O)Nc2ccc(C(F)(F)F)cc2)[C@@H](CO)O1)NCCN1CCCC1 18.1%
COCC(=O)Nc1ccc2c(c1)C(=O)N(C)[C@@H]1CC[C@H](CC(=O)NCC3CC3)O[C@@H]1CO2 7.57%
O=C(C[C@H]1CC[C@@H]2[C@H](COC[C@H](O)CN2Cc2ccccc2F)O1)NC1CCC1 -3.28%
C[C@@H]1CN([C@H](C)CO)C(=O)c2cc(C#CCC3CCCC3)cnc2O[C@H]1CN(C)C(=O)c1cnccn1 -0.111%
CCCNC(=O)N(C)C[C@H]1Oc2cc(C#C[C@@H](C)O)ccc2S(=O)(=O)N([C@H](C)CO)C[C@H]1C -12.1%
O=C(NCC[C@@H]1CC[C@@H](NS(=O)(=O)c2cccc(F)c2)[C@H](CO)O1)C1CC1 -3.52%
COc1ccc(S(=O)(=O)Nc2ccc3c(c2)CC(=O)N([C@H](C)CO)C[C@@H](C)[C@@H](CN(C)C(=O)Nc2cccc4ccccc24)O3)cc1 11.8%
Cc1[nH]c2ccccc2c1CC(=O)Nc1ccc(Nc2cccnc2)c(-c2cccc(Cl)c2)c1 -5.11%
C[C@@H]1CN([C@H](C)CO)C(=O)c2cc(-c3cncnc3)cnc2O[C@@H]1CN(C)Cc1ccc(Oc2ccccc2)cc1 -1.07% and -77.5%
Cc1nc(NC(=O)C(C)(C)C)sc1[N+](=O)[O-] 0.0535%
COc1ccc(S(=O)(=O)N2CC[C@@H]3[C@H](CO)Nc4ccc(C#Cc5cccc(OC)c5)cc4[C@@H]32)cc1 4.05%
C[C@H](CO)N1C[C@H](C)[C@H](CN(C)CC2CCCCC2)Oc2ccc(NC(=O)CCN3CCOCC3)cc2CC1=O 0.283%
CNC(=O)C[C@@H]1CC[C@@H]2[C@@H](COc3ccc(NC(=O)Nc4ccccc4OC)cc3C(=O)N2C)O1 5.92%
Cc1ccc(-c2ccccc2[C@H]2[C@@H](C#N)N(c3ncc(-c4ccccc4)s3)[C@@H]2CO)cc1 -0.798%
C[C@@H]1CN([C@@H](C)CO)S(=O)(=O)c2ccc(C#CC(C)(C)O)cc2O[C@H]1CN(C)C(=O)CN(C)C -0.244%
